In the library only some 4.8% were active in any assay of this set; here they are far more common.
ssDAF-12 act: S. stercoralis DAF-12 nuclear receptor activators, primary screen, cell-based, luminescence, HEK293, GRIP1 co-expression, lit1-tk-luc; Nuclear hormone receptor DAF-12 (Strongyloides stercoralis); HEK293 ssDAF-12/GRIP1 lit1-tk-luc reporter; % of 3 µM dafachronic acid response; activation, % at 6.8 µM; 370,000 compounds, 1% hits;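 active means activation above the mean over all tested compounds plus 3 SD, cut at about 0.9% in these data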;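 further: 0% = DMSO-only wells and 100% = 3 µM delta7-dafachronic acid wells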
SMARCA2 activ: SMARCA2 (BRM) function activators, primary screen, cell-based, luminescence, high throughput; MG213 cells, MMTV-luciferase reporter, dexamethasone, overnight; activation, % at 9.1 µM; 370,000 compounds, 1% hits; in the data active means activation above about 7.8%;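 further: 0% = vehicle wells and 100% = reference activator wells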
DAX1 inh-1: DAX1 (NR0B1) inhibitors, primary screen, cell-based, HEK293, Gal4-DAX1, luciferase luminescence; HEK293 Gal4-DAX1 luciferase reporter; inhibition, % at 6.75 µM; 340,000 compounds, 0.99% hits; AID 504766, 2011;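 active means inhibition above the mean over all tested compounds plus 3 SD, cut at about 4.2% in these data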;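 further: 0% = DAX1-transfected cells with DMSO and 100% = empty-vector control cells with DMSO; inhibition shows as a rise in luminescence from relieved DAX1 repression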
hgDAF-12 ag: H. glycines DAF-12 receptor agonists, primary screen, cell-based, luminescence, HEK293, GAL4 fusion, UAS-luciferase; AID 687014, 2013; activation, % at 6.8 µM; HEK293 GAL4-hgDAF12 UAS-luciferase reporter, agonist luminescence; normalized to butyrate control; Nuclear hormone receptor DAF-12 (Heterodera glycines), GAL4 fusion; 370,000 compounds, 1.8% hits;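 active means activation above a cutoff set at the mean of all screened compounds plus 3 SD, cut at about 10% in these data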;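 further: 0% = DMSO wells and 100% = sodium butyrate wells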
DAX1 inh-2: DAX1 (NR0B1) inhibitors on StAR promoter, primary screen, cell-based, luminescence, SF-1 (NR5A1), full-length DAX-1; HEK293T StAR-luciferase reporter, SF-1/DAX-1 repression relief; inhibition, % at 6.8 µM; 370,000 compounds, 1.1% hits;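 active means inhibition above the mean over all tested compounds plus 3 SD, cut at about 3.6% in these data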;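 further: 0% = DAX-1 cells with DMSO and 100% = cells lacking DAX-1 with DMSO; higher inhibition means more luminescence from relief of DAX-1 repression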
hcDAF12 agonist: H. contortus DAF-12 nuclear receptor activators, primary screen, cell-based, luminescence, HEK293, lit1-tk-luc reporter. AID 652067, 2013. 370,000 compounds, 1.4% hits. HEK293 hcDAF-12 lit1-tk-luc reporter; 0% DMSO, 100% Δ7-dafachronic acid. activation, % at 6.8 µM;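 active means activation above the mean of all tested compounds plus 3 SD, cut at about 5.5% in these data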;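 further: 100% = response to 3 µM Δ7-dafachronic acid high control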
DAX1 inh confirm: DAX1 (NR0B1) inhibitors relieving SF-1 repression, confirmation, cell-based, luminescence, HEK293T, full-length DAX-1, SF-1 activated StAR promoter; shares compounds with DAX1 inh-2; HEK293T StAR-promoter luciferase reporter, SF-1/DAX-1 repression; inhibition, % at 6.8 µM; 2,400 compounds, 87% hits; AID 652134, 2013;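 active means inhibition above the average of every tested compound plus 3 SD, cut at about 3.8% in these data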;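 further: 0% = DAX-1 cells with DMSO and 100% = no DAX-1 control cells with DMSO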
Target sequence (P51843 whole entry, looked up): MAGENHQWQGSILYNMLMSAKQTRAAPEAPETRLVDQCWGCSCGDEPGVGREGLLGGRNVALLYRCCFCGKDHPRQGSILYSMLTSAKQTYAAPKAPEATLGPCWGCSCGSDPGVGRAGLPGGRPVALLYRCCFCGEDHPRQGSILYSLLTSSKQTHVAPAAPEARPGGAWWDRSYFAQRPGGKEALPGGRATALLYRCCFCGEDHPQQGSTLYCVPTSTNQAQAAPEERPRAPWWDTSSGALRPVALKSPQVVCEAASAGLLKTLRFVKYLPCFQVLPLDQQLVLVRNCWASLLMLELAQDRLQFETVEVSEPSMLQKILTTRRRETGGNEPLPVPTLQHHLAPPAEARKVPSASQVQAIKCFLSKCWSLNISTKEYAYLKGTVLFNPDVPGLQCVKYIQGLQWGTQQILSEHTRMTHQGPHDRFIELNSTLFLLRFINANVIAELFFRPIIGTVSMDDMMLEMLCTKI
SF1 mutant ctr: StAR reporter signal changes without DAX1, counter-screen for DAX1 inhibitor project, cell-based, luminescence, AF-2 mutant SF-1, transactivation | shares compounds with DAX1 inh-2 | HEK293 StAR-luciferase, SF-1 AF2 mutant | inhibition, % at 6.8 µM | 2,400 compounds, 78% hits;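 active means inhibition above the mean of all tested compounds plus 3 SD, cut at about 3% in these data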;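 further: 0% = DAX-1 transfected cells with DMSO and 100% = cells without DAX-1 with DMSO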
Active calls of the source: *; / = no result shown.

SMILES	ssDAF-12 act	SMARCA2 activ	DAX1 inh-1	hgDAF-12 ag	DAX1 inh-2	hcDAF12 agonist	DAX1 inh confirm	SF1 mutant ctr
Oc1ccc(C[C@H]2CNC(=S)N2CC2CCCN2C[C@H](Cc2ccccc2)N2C[C@H](Cc3ccc(O)cc3)N(CC3CCCCCC3)C2=S)cc1 (stereo partly drawn)	-1	-4	-1	-1	4.9*	0	2	1
O=C(Nc1ccc(F)cc1)N1CCCN(c2nccc(C(F)(F)F)n2)CC1	-2	-4	-1	-3	0	-2	/	/
CC(=O)Nc1sc(N/N=C/c2ccc(N(C)C)cc2)nc1-c1ccc(C)cc1	-1	-3	/	1	0	2	/	/
CN1CCCC(OC(=O)c2ccc3c(c2)OCCO3)C1 (stereo not drawn)	0	-2	2	6	5.4*	1	6.4*	3.2*
O=C1C=CC(n2cc(F)c(=O)[nH]c2=O)O1 (stereo not drawn)	-2	4	3	-6	-3	-2	/	/
COC(=O)[C@]12C[C@H](CC(=O)NCCCN3CCCC3=O)C(=O)N(Cc3ccccc3)C1=C[C@H](C(C)C)O[C@@H]2C1CC1	-1	-4	/	2	1	-1	/	/
COC(=O)C1CN(Cc2ccc(OC)cc2)CCS(=O)(=O)N1Cc1cn(Cc2ccc(OC)cc2)nn1 (stereo not drawn)	-1	-3	/	-3	0	-2	/	/
CCN1C(=O)/C(=C/C=C2/SCCN2C)SC1=S	0	4	4	10	4.7*	5.8*	11*	5.6*
COCCn1c(C)cc(C(=O)COC(=O)c2ccc(Cl)c(S(N)(=O)=O)c2)c1C	-1	-1	1	3	5.5*	2	8.7*	1
Cc1nc(CN(C)C(=O)c2cc(COc3c(F)cccc3F)on2)cs1	-1	1	2	-5	0	0	/	/
CC(C)Sc1nnc(NC(=O)c2ccc3c(c2)OCO3)s1	1	4	1	4	5.3*	0	7.7*	4.4*
Cc1cccc(NC(=O)/C=C/c2ccc(Cl)cc2)n1	0	1	1	12*	4.6*	4	8.7*	5.0*
CCOC1=C2CN(S(=O)(=O)c3ccc(C)cc3)[C@@H](c3cccs3)C[C@H]2[C@H]2C(=O)N(c3ccccc3)C(=O)[C@H]2C1	-1	-3	/	1	4.5*	-1	-3	-1
O=C(Cn1nnc(-c2ccc(N3CCOCC3)cc2)n1)c1ccc(F)cc1	-1	-3	/	2	0	-1	/	/
COc1ccc(C(=O)N2CCC[C@H]2C(=O)N2CCC[C@@H]2C(=O)NCc2ccccc2)cc1F	-1	-2	/	0	0	-1	/	/
O=C(CSc1nc2ccccc2[nH]1)NN=Cc1ccccc1C(=O)O	0	-2	/	10	5.5*	5.9*	12*	7.8*
CC(=O)c1c(C)[nH]c(C(=O)Nc2ccc(S(=O)(=O)N(C)C)cc2)c1C	-2	-4	1	-1	0	-1	/	/
COc1ccc(C(=O)COc2ccc(F)cc2)c(O)c1	-1	1	3	7	0	2	/	/
O=C(NN=Cc1ccccc1Cl)c1ccc([N+](=O)[O-])cc1	0	2	0	2	0	-1	/	/
CC(=O)c1cc(-c2ccc(Cl)c(Cl)c2)c(=O)n2c1CCC2	0	-1	/	2	-1	0	/	/
Cn1c(NC(=O)c2cc(-c3ccc4c(c3)OCO4)nc3ccccc23)cc(=O)n(C)c1=O	0	5	2	3	1	1	/	/
COc1ccc(C(CNC(=O)c2cccc(S(=O)(=O)Nc3ccccc3OC)c2)N2CCCC2)cc1 (stereo not drawn)	-1	-1	1	0	5.7*	-1	6.3*	3.4*
Cc1cccc(NC(=O)c2ccc3c(=O)n4c(nc3c2)CCCCC4)n1	-1	0	-1	8	7.0*	5	6.2*	3
O=C(Nc1nnc(-c2ccccc2Cl)s1)c1ccccc1F	-1	-1	2	1	1	1	/	/
COc1cc(C=Nn2c(-c3ccc(F)cc3)n[nH]c2=S)ccc1OCc1ccccc1	-2	-2	/	-2	1	-1	/	/
SMILES	ssDAF-12 act	SMARCA2 activ	DAX1 inh-1	hgDAF-12 ag	DAX1 inh-2	hcDAF12 agonist	DAX1 inh confirm	SF1 mutant ctr
C[C@@H]1ON(C)[C@H]2C[C@H]3c4cc(Nc5ccccc5)ccc4CCN3C[C@@H]12	-1	-2	/	-1	0	-2	/	/
Cc1cc(Cl)ccc1OCc1cn2cccnc2n1	-1	6	1	11*	8.0*	2	8.3*	4.0*
O=C(NC1CCCCC1)c1ccc2ccccc2c1	-1	7	4.8*	6	5.8*	3	7.5*	5.1*
Cc1cc(N2CCCCC2)n2ncc(-c3ccccc3)c2n1	-1	0	-1	3	2	5	/	/
C=CCN(C(=O)[C@@H](C)[C@@H](O)c1ccc2ccccc2c1)c1ccccc1	0	-2	/	0	-2	0	/	/
COc1ccc(C(=O)NCC2CCN(C(=O)C(=O)c3cc4ccccc4o3)CC2)cc1	0	-4	/	1	0	0	/	/
Cc1ccc(NC(=O)Nc2ccc3c(c2)CCC3)cc1	-1	2	1	7	5.5*	2	5.3*	4.6*
COC(=O)C1=CN(c2ccc(C(C)(C)C)cc2)C(N)=C(C#N)C1c1cccc2ccccc12 (stereo not drawn)	-1	-4	/	-6	5.2*	1	-1	-1
COc1cccc(/C=C2/Sc3ccc(C(=O)NCCN4CCCC4)cc3NC2=O)c1	-1	4	0	3	10*	0	4.6*	3.2*
Cc1ccc(C(=O)CSc2nnc(N)s2)c(C)c1	1.0*	1	1	13*	7.8*	4	8.9*	5.4*

Source: PubChem (The Scripps Research Institute Molecular Screening Center)
